Measured values taken from PubChem BioAssay AID1508625 (Wald Lab, School of Medicine, Case Western Reserve …, 2021).

Experiment: enhancers of NK cell killing of ovarian tumor cells, primary screen, imaging, OVCAR3, primary NK cells, calcein-AM imaging (AID 1508625);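 note: compound given to NK cells 16 h before adding targets at 1.5 to 1 ratio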
Details: OVCAR3 lysis by primary NK cells, at 5 µM; z-score: measured here: robust Z-score, single-point normalisation

Structure (SMILES)	corrected activity, negative = more killing [%]	z-score
S=C(c1nc2ccccc2[nH]1)N1CCOCC1	-3.36	-1.07
COc1ccc(-c2cc(C(=O)NN=Cc3ccncc3)[nH]n2)cc1	2.36	1.03
Clc1ccccc1[C@@H]1Nc2ccccc2[C@@H]2C=CC[C@@H]21	-1.75	-0.523
COc1ccccc1Nc1ncc(C(=O)N2CCC(Cc3ccccc3)CC2)c2ccccc12	-5.51	-1.37
COc1ccccc1N1CCN(C(=O)c2ccc(Cn3c(=S)[nH]c4cc5c(cc4c3=O)OCO5)cc2)CC1	-5.34	-1.42
Cc1ccc(OCCCN2CCNCC2)c([N+](=O)[O-])c1	-1.55	-0.864
Cn1c2ccccc2n2c(SCC(=O)O)nnc12	-4.88	-2.01
COC(=O)c1ccc(C=NNc2nc(-c3ccc(Cl)cc3)cs2)cc1	-2.03	-0.861
CC(C)(C)NC(=O)C(=O)NN=Cc1cccc(Br)c1	-4.27	-1.82
Cc1ccc(C(=O)NC(=Cc2cccnc2)C(=O)Nc2ccc(I)cc2)cc1	-0.444	-0.23
COc1ccc(-c2ccc3c(N)c(C(=O)Nc4ccc(Br)cc4)sc3n2)cc1	-3.35	-1
COc1ccc(-n2c(=S)[nH]c3cc(C(=O)NCc4ccc(Cl)cc4)ccc3c2=O)cc1	-2.4	-0.763
CCc1ccccc1-n1cnc2cc(C(=O)NCc3ccc(C)cc3)ccc21	-4.47	-1.2
CCCn1c(C)nc2c(=O)oc3ccccc3c21	3.04	0.943
